Here are results for eight sequences from the supplement of paper PMC6555819.

What all share (test): PBM binding z-score (relative to random genomic background probes); higher = stronger binding; sequences stand for … in GC…GCGATTGACAGCGTAGAATGAAGG
Assay [1] deals with FXR:RXRa (NR concentration 270 nM, RXRa partner concentration 90 nM). A digest of the protocol:
(§1)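 Antibodies against each partner of ligand-free nuclear receptor dimers (one per run) detected binding on custom Agilent 4×180K protein-binding microarrays after 1 h incubation. The double-stranded probes had 34-nt variable regions carrying direct-repeat seeds, single-nucleotide variants, half-site ablations and random human genomic background sequences. Binding z-scores, from regression-normalized fluorescence, use the random background probes as reference.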

Assay [2] concerns LXRa homodimer (NR concentration 270 nM). Put shortly:
as §1

Assay [3] has as its system LXRb homodimer (NR concentration 270 nM). A digest of the protocol: as §1
Assay [4] concerns PPARg:RXRa 270nM:90nM, anti-RXR (NR concentration 270 nM, RXRa partner concentration 90 nM). Put shortly: as §1
For assay [5], the system named is PPARg:RXRa 30nM:10nM, anti-RXR (NR concentration 30 nM, RXRa partner concentration 10 nM). A digest of the protocol:
as §1

In assay [6] the test system is PPARg:RXRa 90nM:30nM, anti-RXR (NR concentration 90 nM, RXRa partner concentration 30 nM). Put shortly: as §1
For assay [7], the system named is PPARg:RXRa DBDmut IVT, anti-RXR (DBD mutation: RXRa K156A/R161A, NR concentration 270 nM, RXRa partner concentration 90 nM). A digest of the protocol: as §1
Assay [8] concerns PPARg:RXRa IVT, anti-PPARg (NR concentration 270 nM, RXRa partner concentration 90 nM). A digest of the protocol:
as §1

The subject of assay [9] is PPARg DBDmut:RXRa IVT, anti-PPARg (DBD mutation: PPARg1 K132A/R137A, NR concentration 270 nM, RXRa partner concentration 90 nM). A digest of the protocol: as §1
The test system of assay [10] is PPARg DBDmut IVT, anti-PPARg (DBD mutation: PPARg1 K132A/R137A, NR concentration 270 nM). Put shortly:
as §1

Assay [11] concerns PPARg homodimer (NR concentration 180 nM). A digest of the protocol: as §1
The test system of assay [12] is PXR homodimer (NR concentration 270 nM). A digest of the protocol: as §1
Assay [13] deals with RARa homodimer (NR concentration 270 nM). A digest of the protocol: as §1
Assay [14] deals with RARb homodimer (NR concentration 270 nM). Put shortly:
as §1

In assay [15] the test system is LXRa:RXRa (NR concentration 270 nM, RXRa partner concentration 90 nM). Put shortly:
as §1

Assay [16] relates to PPARa:RXRa (NR concentration 270 nM, RXRa partner concentration 90 nM). Put shortly:
as §1

For assay [17], the system named is PPARg:RXRa (NR concentration 180 nM, RXRa partner concentration 90 nM). Put shortly: as §1
In assay [18] the test system is PXR:RXRa (NR concentration 270 nM, RXRa partner concentration 90 nM). A digest of the protocol:
as §1

Assay [19] has as its system RARa:RXR (NR concentration 270 nM, RXRa partner concentration 90 nM). A digest of the protocol: as §1
The test system of assay [20] is RARb:RXRa (NR concentration 270 nM, RXRa partner concentration 90 nM). Put shortly: as §1

TCTAGTGGGTCAAAGGTCACACACTCGAAATGCG: the PBM binding z-score in assay [1] came out at 7.63; in [2], 3.93; in [3], 1.59; in assay [4] it was 11.1; in assay [5], 12.2; in [6] it was 12.6. Besides, the PBM binding z-score in assay [7] turned out to be 7.68; in assay [8] it was 8.52; in [9] it was 2.65; in [10], 1.71; in assay [11] it was 4.18; in assay [12], 1.74. For the same sequence, the results for the PBM binding z-score in assay [13] and in assay [14] were 2.97 and 5.22, respectively.

CGTCCAAGGTCGAAGGTCAGTGAAGAGATGACGG: the PBM binding z-score was 3.14 in assay [15]; 0.000668 in [2]; -0.645 in assay [3]; 4.7 in [16]; 5.43 in assay [17]; 5.79 in assay [4]. For the same sequence, the PBM binding z-score in assay [5] is 3.26; in assay [6] it was 5.18; in assay [7], 0.518; in assay [8], 2.36; in assay [9], -0.273; in assay [10] it was -0.43. Also, the PBM binding z-score in assay [11] turned out to be 1.19; in [18], 3.61; in assay [12], 0.105; in [19], 5.45; in assay [13], 0.117; in assay [20] it was 3.98. The PBM binding z-score in [14] is 3.62.

Regarding CCTACTGGGTCACGAAAGGTCATTGATTCAGTGA, the PBM binding z-score stood at 6.45 in assay [1]; 6.45 in assay [2]; 0.81 in assay [3]; 9.12 in assay [17]; 7.71 in assay [4]; 5.23 in assay [5]. Besides, the PBM binding z-score in assay [6] was 6.95; in assay [7], 7.12; in [8], 8.65; in [9], 1.64; in assay [10] it was 2.22; in [11] it was 4.41. The PBM binding z-score is 2.09 in [12], 2.35 in assay [13] and 5.9 in assay [14].

Consider GGAACGAGGGCATTCGAGTTCATAGCATGGCGAT, for which the PBM binding z-score in assay [1] is 3.41; in [2] it was 6.2; in [3], -0.617; in assay [17] it was 1.4; in assay [4] it was 1.33; in assay [5], -0.096. Also, the PBM binding z-score in assay [6] was 0.725; in assay [7], 2.82; in assay [8], 2.61; in assay [9] it was 0.143; in assay [10] it was -0.584; in [11] it was 0.888. Further, the PBM binding z-score in assay [12] was 14; in assay [19], 2.84; in assay [13] it was -0.506; in [20], 2.75; in assay [14], 2.4.

As for CGAACTACGTCATCCAGGACAGTGAATACATTGA, the PBM binding z-score in assay [15] was -0.0453; in assay [2], 0.121; in assay [3], -0.033; in assay [16], -0.0578; in assay [17] it was 0.703; in assay [4], -0.106. Besides, the PBM binding z-score in assay [5] was 0.193; in [6] it was -0.145; in [7], 0.257; in assay [8], 0.155; in [9], 0.664; in assay [10], 1.1. The PBM binding z-score is 0.384 in [11]; -0.0551 in assay [18]; 0.144 in assay [12]; 0.358 in assay [19]; 0.377 in assay [13]; -0.0115 in [20]. Also, the PBM binding z-score in assay [14] was -0.0588.

With TCTCGGAGGACACTAAAGGTCAGAGCTCGACATC, the PBM binding z-score came out at 5.15 in assay [15]; 5.33 in assay [2]; 0.134 in assay [3]; 3.42 in assay [16]; 1.47 in assay [17]; 2.94 in assay [4]. In addition, the PBM binding z-score in [5] is 2.78; in assay [6] it was 2.97; in assay [7] it was 1.65; in [8], 1.59; in assay [9], -0.114; in [10] it was -0.191. Further, the PBM binding z-score in assay [11] was found to be 2.43; in assay [18] it was 3.8; in [12] it was 0.66; in assay [19], 4.14; in assay [13], 0.456; in assay [20], 3.84. Further, the PBM binding z-score in assay [14] stood at 4.7.

As for CCGAGTAGGTTACTAGGGGGCATTCAGTGCGAAT, the PBM binding z-score turned out to be 2.3 in assay [1]; 6.06 in assay [2]; 2.37 in assay [17]; 3.48 in [4]; 1.14 in assay [5]; 2.93 in [6]. Further, the PBM binding z-score in assay [7] was 4.55; in assay [8], 4.9; in assay [11], 1.47; in assay [18] it was 4.21; in assay [12], 6.49; in assay [19], 2.34. For the same sequence, the figures for the PBM binding z-score in assay [13], in assay [20] and in assay [14] were 0.177, 1.92 and 2.16, respectively.

Consider AGAATGAGGTCAAGATCAGGGAAACAGAATACAT, for which the PBM binding z-score in assay [15] is 5.9; in [2], 0.974; in assay [3], 1.7; in assay [16], 6.42; in assay [17], 7.59; in [4] it was 6.96. The PBM binding z-score in [5] was determined as 4.75; in [6], 6.74; in assay [7], 5.82; in assay [8] it was 6.55; in assay [9], 2.94; in assay [10] it was 2.9. The PBM binding z-score was 3.03 in assay [11]; 4.67 in [18]; 1.43 in assay [12]; 5.28 in assay [19]; 1.39 in assay [13]; 5.21 in assay [20]. This sequence gave a PBM binding z-score in [14] of 3.8.
